Source: the supplement of paper PMC4166925
± gives the standard deviation of the averaged measurements. Over roughly 33,000 sequences, “E-score (dimensionless, -0.5 to 0.5)” has its median near -0.046; the highest 2% begin near 0.36. The sample as a whole holds a higher share of the highest values than the screen did.

Test system: T1, SpTbr T-box DNA-binding domain (GST fusion)
T1 sequence: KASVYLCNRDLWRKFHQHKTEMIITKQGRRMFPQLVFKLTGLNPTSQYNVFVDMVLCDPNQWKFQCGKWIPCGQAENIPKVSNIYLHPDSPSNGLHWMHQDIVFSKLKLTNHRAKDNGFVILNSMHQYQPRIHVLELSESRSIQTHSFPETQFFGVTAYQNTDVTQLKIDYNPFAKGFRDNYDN
Assay: PBM E-score of 8-mer (E-score (dimensionless, -0.5 to 0.5)); Tbr is Tbrain of the sea star Patiria miniata (Pm) or the sea urchin Strongylocentrotus purpuratus (Sp); higher = stronger binding preference
Details: the construct has about 5 more residues each side
Method in brief: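 Each ungapped 8-mer received an enrichment E-score from the Universal PBM Analysis Suite, averaged over duplicate arrays. The proteins were Tbr T-box DNA-binding domains, covering the whole T-box plus about five flanking residues, fused to GST and expressed in BL21 E. coli at 20 °C before glutathione affinity purification. Universal Agilent oligonucleotide arrays were made double-stranded by primer extension and incubated with 200 nM protein in PBS (pH 7.5). The arrays were then scanned and quantified, and every 8-mer was scored from probe intensities.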

| Sequence | PBM E-score of 8-mer |
| --- | --- |
| ATAGTGTC | 0.272 ± 0.07 |
| CGTGTTAG | 0.332 ± 0.015 |
| ACGGCAGT | -0.173 ± 0.031 |
| CTATCCTA | -0.171 ± 0.0083 |
| CACCATAC | -0.065 ± 0.011 |
| ACAATGCG | 0.222 ± 0.025 |
| TGCGAACA | 0.419 ± 0.015 |
| CGATCCGA | -0.0614 ± 0.036 |
| CCTAACAA | 0.161 ± 0.035 |
| GTGCCATA | 0.222 ± 0.024 |
| AAAGTGAT | 0.205 ± 0.0065 |
| ACTCACCA | -0.0326 ± 0.014 |
| GCTCCTAC | 0.0646 ± 0.0047 |
| GTTGACAA | 0.389 ± 0.016 |
| CCAGCCGG | -0.00031 ± 0.015 |
| TAACCAGA | -0.055 ± 0.015 |
| ACCCCCTC | -0.0672 ± 0.037 |
| AAGGGTGT | 0.383 ± 0.015 |
| GTGTTGGA | 0.367 ± 0.0068 |
| CTTCTCAA | 0.0891 ± 0.045 |
| CGCCCAGA | 0.0494 ± 0.0041 |
| TCGTAGCA | 0.128 ± 0.038 |

| Sequence | PBM E-score of 8-mer |
| --- | --- |
| AAACTTGC | 0.102 ± 0.0067 |
| TACGTTCA | -0.0963 ± 0.066 |
| AGTCTACG | -0.209 ± 0.008 |
| CGGTGTGC | 0.0403 ± 0.015 |
| GAGATGGC | -0.0157 ± 0.0073 |
| ACAGTTGA | 0.2 ± 0.059 |
| ATACCTAT | -0.0845 ± 0.068 |
| AGGTGACG | 0.453 ± 0.0078 |
| CCACCTAC | 0.248 ± 0.043 |
| ACGCTGAG | -0.115 ± 0.075 |
| ACGTGACA | 0.3127 ± 0.0018 |
| ATGTAAAC | 0.0731 ± 0.026 |
| GGGACACC | 0.226 ± 0.042 |
| AACTGTTG | 0.241 ± 0.017 |
| AAATAGCG | 0.169 ± 0.013 |
| AACCTTCC | -0.169 ± 0.048 |
| CTGACAAC | 0.259 ± 0.018 |
| ATGCCAAC | 0.124 ± 0.0029 |
| ATGTGAGC | 0.06995 ± 0.00026 |
| GCGCGCGC | 0.0386 ± 0.035 |
| AGACACCT | 0.4345 ± 0.003 |
| GCCACACC | 0.421 ± 0.036 |

| Sequence | PBM E-score of 8-mer |
| --- | --- |
| ATACCCTG | -0.119 ± 0.008 |
| ACGACACC | 0.419 ± 0.02 |
| ATACCTTA | 0.1245 ± 0.00057 |
| GGTCGCGA | 0.335 ± 0.017 |
| CCGTGAGA | 0.143 ± 0.015 |
| CACCTCGA | 0.44517 ± 8.5e-05 |
| ATTCTCAC | 0.415 ± 0.015 |
| AAGTGCGC | 0.194 ± 0.018 |
| CGAGGGTA | -0.211 ± 0.033 |
| AGGTGCCC | 0.00863 ± 0.0099 |
| AGTACCGG | -0.341 ± 0.03 |
| ATTAAGAA | -0.254 ± 0.043 |
| GCATGGGC | -0.0364 ± 0.0065 |
| CACCTTTC | 0.379 ± 0.024 |
| ACACACTC | 0.307 ± 0.019 |
| GCTGATCA | 0.179 ± 0.059 |
| AACAAGTG | 0.298 ± 0.035 |
| ATGATAAC | 0.092 ± 0.059 |
| AGTGCTGA | 0.0461 ± 0.029 |
| AAAGTGTT | 0.416 ± 0.035 |
| TACGTGAA | 0.0338 ± 0.073 |
| AGTTGTTC | 0.00852 ± 0.024 |

| Sequence | PBM E-score of 8-mer |
| --- | --- |
| AGTGCGAG | 0.408 ± 0.022 |
| CATTAACA | 0.329 ± 0.029 |
| TATGCGAA | 0.131 ± 0.068 |
| ATGTGCTG | 0.161 ± 0.0054 |
| CTAACTAG | 0.0135 ± 0.086 |
| ACGGCTCA | -0.0392 ± 0.022 |
| TGCATCAA | -0.0456 ± 0.044 |
| AGTGGCAG | 0.171 ± 0.033 |
| CGCACCTC | 0.453 ± 0.016 |
| ATCTAGAA | -0.151 ± 0.049 |
| TACCACGA | -0.00786 ± 0.00088 |
| TTCGCGAA | 0.3584 ± 0.0003 |
| CGGGGGAC | -0.117 ± 0.088 |
| TAGTGTGA | 0.453 ± 0.011 |
| ATCACCTC | 0.387 ± 0.0097 |
| GTCACACA | 0.409 ± 0.03 |
| AAACTTCG | -0.00264 ± 0.024 |
| AGACTCGG | -0.23 ± 0.019 |
| GTGCGACA | 0.398 ± 0.012 |
| GGTTGACA | 0.382 ± 0.017 |
| ACACCTAC | 0.462 ± 0.0061 |
| ACTGTGAG | 0.269 ± 0.031 |

| Sequence | PBM E-score of 8-mer |
| --- | --- |
| GGTGGGGA | 0.248 ± 0.033 |
| ATGTCACG | 0.204 ± 0.017 |
| GCGTGACA | 0.345 ± 0.023 |
| CTTACCTA | -0.163 ± 0.054 |
| ACTCCGGA | -0.0213 ± 0.013 |
| GGTGCTAA | 0.4658 ± 0.00059 |
| CACCTACC | 0.394 ± 0.01 |
| GACACCAA | 0.327 ± 0.024 |
| ATCCAGCC | -0.0901 ± 0.0022 |
| TGCGACAA | 0.271 ± 0.022 |
| ATCACACG | 0.417 ± 0.027 |
| GCTACCTA | -0.0771 ± 0.051 |
| GGGCGAGA | 0.222 ± 0.0041 |
| ATAGCACG | 0.34 ± 0.0094 |
| CCACCTAG | 0.183 ± 0.046 |
| TCAAGGAA | -0.0393 ± 0.033 |
| GGTGTTAC | 0.4612 ± 0.0021 |
| CTCGTCAA | 0.201 ± 0.0083 |
| AGTTGACC | -0.106 ± 0.098 |
| CCGTCAAC | 0.24 ± 0.021 |
| CTGCCAAC | 0.0901 ± 0.035 |
